The supplement of paper PMC6555819

The sequences below were run on PPARg homodimer (NR concentration 180 nM) (assay: PBM binding z-score (relative to random genomic background probes); higher = stronger binding; sequences stand for … in GC…GCGATTGACAGCGTAGAATGAAGG).
How it was run: (§1)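 For binding z-scores, the reference was random background probes on custom Agilent 4×180K protein-binding microarrays. These arrays were incubated 1 h with ligand-free nuclear receptor dimers in PBS pH 7.4, 2% milk, 0.02% Triton X-100, 1 mM DTT, 0.2 mg/mL BSA and 0.4 mg/ml salmon testes DNA. Fluorescence was scanned after antibody detection of each partner (one per run) and regression-normalized.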

| Sequence | PBM binding z-score |
| --- | --- |
| TCTCGGAGGACACGATGGTCAGAGCTTTCCAGAG | -1.04 |
| GCTTACGGATCAAAGGTTATAGCATGAATAGAAT | 0.616 |
| CTACCAAGGTGAACAAGGTCGTCGATTACTATTC | 1.09 |
| AATACAGGGTCATCGTAGGCCAGTGTACGCACAG | 2.51 |
| CCTGCTAGGTCATGGTCAGATAATCTACAGTATG | 1.88 |
| CGAACTAGGTCAAAGGTCAAAGTCGAGCCAACCA | 6.9 |
| AATACAGGGTCATTGTAGGCCAGAGTACGCACAG | 2.91 |
| AGAATGAGGTTATACGTAGATCAGGGATGAAAGT | 0.69 |
| ATCGAAAGGTCGAGGTGAGTTTAGAGAAAGGGAA | 1.7 |
| TGAATGAGGTGATAAGATCAGGGAACGTTGCAAA | -0.472 |
| ATCGAAAGGTCGAAGGTTAGTATACCCACCCGAA | 1.68 |
| TCATATAGGTAAAGGGTGAAAGTCGGTGTGGTAA | 1.99 |
| CCTTACGGGTCAAGGTTATAGCGCGGGTGGTACG | 1.9 |
| CATCCAAGGTCAGAGAGGTCAGTGAATGCCGAGT | 4.41 |
| CCTTACGGGGCACTGACAGGTTATAGCATTTGGA | 0.227 |
| TGAATGAGGTTAAAAATCAGGGAACGTGGCGTCG | -0.0328 |
| TTACCAAGGTGAAAGGTTGTTGATGCACGCCTTG | 0.571 |
| CCTAGCAGGCCCGGGTCACTCAAGCATTTCGCTT | 0.788 |
| AGTCAAAGTTCACCAGGTAACGTAAGATTCAGCT | 3.02 |
| TCTTGTAGATCAAGCCGGTTAAGAAAGCCTGAGT | 0.0807 |

| Sequence | PBM binding z-score |
| --- | --- |
| TCGAGTAGGTTAGGGGCCTTCAGAATGGCGTCGA | -0.145 |
| GCTGGGAGGACAAGGTCAGAGCTTTGTCCGTAGA | 1.02 |
| CCTTAAGGGTCAAGGTTATAGCACGGGTGGTACG | 2.23 |
| GCGAGCAGGCCATTTGGGTCACTCAATGACGGGC | 0.0566 |
| CGAACTAGGTCATCTAGGACAGTGAATACATTGA | 2.99 |
| CCAGACAGGTGAAAGGTACCTCAGTCTGGTACGC | 0.247 |
| GCAGACAGGTAAAACGCAGGTAACTCAGGGTGGC | -0.847 |
| CCTCGCAGGCCAATCTGGGTCACTCAAGGCTTGA | 0.567 |
| GGAACGAGGGCATTCTAGTTGATAGCATGGCGAT | -0.294 |
| CCTACTAGGCCATTCAGAGGTCATTGATCATATG | 2.94 |
| AGAACGACGGCACGCTGAGTTGATAGCAGAGTAG | -0.628 |
| TCTGCTAGGTTAGTTGGTCAGCTAACGAGCTGCC | -1.12 |
| ATCTCTAGGTAACAAGTTCAGTGTAAGAGAGGAC | 1.08 |
| ATCGAAAGGTCGTGAGGTGAGTAGACAGAAAGGC | 1.44 |
| CCTACTGGGCCACGAAAGCTCATTGATTCAGTGA | -0.477 |
| AGAACGAGGGCAATGAGTTGATGGCACGGGTGGC | -0.0227 |
| CCTACTGGGCCAAGGTTATTGATCAGTCAAAGCA | 0.597 |
| CCTTACGGGTCAAGGTTTTAGCACGGGTGGTACG | 2.55 |
| TCTTGTAGACCAATAGAGGTTAAGAAAGTGCGCT | 0.191 |
| ACAGACAGGTGAGTGAAGGTAACTTAGCTGGACG | 0.206 |

The sequences below were run on PXR:RXRa (NR concentration 270 nM, RXRa partner concentration 90 nM) in the same assay as above.
How it was run: as §1

| Sequence | PBM binding z-score |
| --- | --- |
| TCTCGGAGGACACGATGGTCAGAGCTTTCCAGAG | -0.421 |
| GCTTACGGATCAAAGGTTATAGCATGAATAGAAT | 2.38 |
| CTACCAAGGTGAACAAGGTCGTCGATTACTATTC | 2.61 |
| AATACAGGGTCATCGTAGGCCAGTGTACGCACAG | 4.95 |
| CCTGCTAGGTCATGGTCAGATAATCTACAGTATG | 1.35 |
| CGAACTAGGTCAAAGGTCAAAGTCGAGCCAACCA | 7.09 |
| AATACAGGGTCATTGTAGGCCAGAGTACGCACAG | 4.83 |
| AGAATGAGGTTATACGTAGATCAGGGATGAAAGT | 1.28 |
| ATCGAAAGGTCGAGGTGAGTTTAGAGAAAGGGAA | 5.04 |
| TGAATGAGGTGATAAGATCAGGGAACGTTGCAAA | -0.0646 |
| ATCGAAAGGTCGAAGGTTAGTATACCCACCCGAA | 3.34 |
| TCATATAGGTAAAGGGTGAAAGTCGGTGTGGTAA | 1.31 |
| CCTTACGGGTCAAGGTTATAGCGCGGGTGGTACG | 3.27 |
| CATCCAAGGTCAGAGAGGTCAGTGAATGCCGAGT | 6.17 |
| CCTTACGGGGCACTGACAGGTTATAGCATTTGGA | -0.0592 |
| TGAATGAGGTTAAAAATCAGGGAACGTGGCGTCG | 0.848 |
| TTACCAAGGTGAAAGGTTGTTGATGCACGCCTTG | 1.28 |
| CCTAGCAGGCCCGGGTCACTCAAGCATTTCGCTT | 1.78 |
| AGTCAAAGTTCACCAGGTAACGTAAGATTCAGCT | 4.67 |
| TCTTGTAGATCAAGCCGGTTAAGAAAGCCTGAGT | 0.392 |

| Sequence | PBM binding z-score |
| --- | --- |
| TCGAGTAGGTTAGGGGCCTTCAGAATGGCGTCGA | -0.478 |
| GCTGGGAGGACAAGGTCAGAGCTTTGTCCGTAGA | 1.89 |
| CCTTAAGGGTCAAGGTTATAGCACGGGTGGTACG | 4.37 |
| GCGAGCAGGCCATTTGGGTCACTCAATGACGGGC | 0.738 |
| CGAACTAGGTCATCTAGGACAGTGAATACATTGA | 1.73 |
| CCAGACAGGTGAAAGGTACCTCAGTCTGGTACGC | 0.109 |
| GCAGACAGGTAAAACGCAGGTAACTCAGGGTGGC | -0.561 |
| CCTCGCAGGCCAATCTGGGTCACTCAAGGCTTGA | 1.21 |
| GGAACGAGGGCATTCTAGTTGATAGCATGGCGAT | 1.53 |
| CCTACTAGGCCATTCAGAGGTCATTGATCATATG | 4.79 |
| AGAACGACGGCACGCTGAGTTGATAGCAGAGTAG | -0.462 |
| TCTGCTAGGTTAGTTGGTCAGCTAACGAGCTGCC | -0.398 |
| ATCTCTAGGTAACAAGTTCAGTGTAAGAGAGGAC | 1.61 |
| ATCGAAAGGTCGTGAGGTGAGTAGACAGAAAGGC | 3.07 |
| CCTACTGGGCCACGAAAGCTCATTGATTCAGTGA | -0.923 |
| AGAACGAGGGCAATGAGTTGATGGCACGGGTGGC | 1.19 |
| CCTACTGGGCCAAGGTTATTGATCAGTCAAAGCA | 0.145 |
| CCTTACGGGTCAAGGTTTTAGCACGGGTGGTACG | 2.95 |
| TCTTGTAGACCAATAGAGGTTAAGAAAGTGCGCT | 3.17 |
| ACAGACAGGTGAGTGAAGGTAACTTAGCTGGACG | -0.213 |
